# Inconclusive results are not listed. Unmarked numbers belong to inactive results. The call rests on the fitted dose curve; in most records, active means well fitted cell-killing curve with a large enough effect in the repeat runs; inconclusive means weak or mixed curves, or effect the other way; inactive means no such curve, though single readings can be large or run the other way.
# Test: qHTS assay to identify small molecule antagonists of the retinoid-related orphan receptor gamma (ROR-gamma) signaling pathway - cell viability counter screen (AID 1159520); further: nearly all actives have a fitted effect of over 50% in size
# Details: Tet-on RORgamma CHO cells viability, ATP luminescence, 16 h; series mostly up to 92.4 µM; activity, negative = cytotoxicity: at the top concentration
# Text: U.S. Tox21 Program National Center for Advancing Translational Sciences [NCATS] NIH Chemical Genomics Center [NCGC] U.S. Environmental Protection Agency [EPA] National Institutes of Environmental Health Sciences [NIEHS] National Toxicology Program [NTP] U.S. Food and Drug Administration [FDA] Tox21 Assay Overview: Nuclear steroid hormone receptors are involved in many biological processes including inflammatory responses, cell proliferation, and apoptosis. Environmental factors or compounds disrupting these nuclear receptor pathways and gene expression may promote susceptibility to immunotoxicants and autoimmune diseases. One important group of these expression factors are the retinoid-related orphan receptors. To assess compounds that may interfere with the retinoid-related orphan receptor gamma (ROR-gamma) transcription factor, a cell-based luciferase assay was used. The CHO cell-based assay utilizes a TET-inducible ROR expression factor and ROR response element-LUC reporter gene. Reporter gene activity was induced using Doxycycline Hyclate and measured after 16 hr incubation. Tet-on ROR gamma CHO cells were used to screen against the Tox21 10K compound library for cytotoxicity by measuring the viability of the cells based on the quantitation of the ATP.
# Tox21 Assay Protocol Summary: Tet-on ROR gamma CHO cells were dispensed at 1,000 cells in 4 uL of culture medium per well into white wall/solid bottom 1536-well plates using a Multidrop Combi (Thermo Scientific, Waltham, MA) dispenser. Following incubation at 37 C and 5% CO2 for 4 hr, 23 nL of compounds dissolved in DMSO, positive controls or DMSO only were transferred by a Pintool station (Kalypsys, San Diego, CA) and after 2 hr incubation at 37 C, one ul of 1 uM (final concentration) of Doxycycline Hyclate was added to all the wells by using a Flying Reagent Dispenser (FRD) (Aurora Discovery, San Diego, CA). After 16 hr incubation at 37 C and 5% CO2, 5 uL of CellTiter-Glo reagent (Promega Corporation, Madison, WI) was added to each assay plate using FRD. After 30 min incubation at room temperature, luminescence was quantified on a ViewLux plate reader (Perkin Elmer, Waltham, MA).
# On the % scale 0 is the no-effect control and ±100 the full control effect.
row,Structure (SMILES),"activity, negative = cytotoxicity"
1,Cc1ccccc1N1CCN(CCc2nnc3n2CCCC3)CC1,2.66% [at 42.5 µM]
2,CCC(CO)CO,-0.244%
3,C=CCOCC(O)CCl (stereo not given),1.78%
4,O=C(O)CCNC(=O)c1ccccc1,0.716% [at 42.5 µM]
5,NC(Cc1c[nH]c2ccccc12)C(=O)O (stereo not given),0.27% [at 42.5 µM]
6,CC(=O)Nc1ccc(C)cc1,8.63%
7,O=c1[nH]c(=O)c2ccccc2o1,3.13% [at 42.5 µM]
8,COCC(=O)Nc1c(I)c(C(=O)NCC(O)CO)c(I)c(C(=O)N(C)CC(O)CO)c1I (stereo not given),-0.631% [at 42.5 µM]
9,C[Si]1(C)N[Si](C)(C)N[Si](C)(C)N1,0.422%
10,O=C(O)/C=C/c1ccccc1,1.57%
11,CCCCCCCCCCCCCC(=O)OC,6.22%
12,CC(C)CCCCCCOC(=O)C1CCCCC1C(=O)OCCCCCCC(C)C (stereo not given),4.57%
13,CCc1nccnc1C,-5%
14,CCOC(=O)CCc1ccccc1,7.8%
15,CN[C@@H]1[C@@H](O)[C@@H](O[C@@H]2[C@H](O)[C@H](O[C@H]3OC(CN)=CC[C@H]3N)[C@@H](N)C[C@H]2N)OCC1(C)O (stereo not given in full),6.75% [at 42.5 µM]
16,CCCCCCCCCCCCOC(C)=O,-3.52%
17,CC(C)CCC(=O)CCC(C)C,5.16%
18,COc1cc2c(Nc3ccc(Br)cc3F)ncnc2cc1OCC1CCN(C)CC1,0.265% [at 42.5 µM]
19,CC(=O)N(CC(O)CO)c1c(I)c(C(=O)NCC(O)CO)c(I)c(C(=O)NCC(O)CO)c1I (stereo not given),2.67% [at 42.5 µM]
20,CCCCCCCCCOCC1CO1 (stereo not given),0.0793%

row,Structure (SMILES),"activity, negative = cytotoxicity"
1,OC(CCN1CCCCC1)(c1ccccc1)c1ccccc1,-0.753% [at 42.5 µM]
2,Cc1ccc(S(=O)(=O)NC(=O)NC2CCCCCCC2)cc1,0.655% [at 42.5 µM]
3,C=CCOc1c(Br)cc(Br)cc1Br,-0.0202%
4,CC1CCC(C(C)(C)S)C(=O)C1 (stereo not given),3.35%
5,Oc1ccccc1Cc1ccccc1O,-22.3%
6,CC(=O)OC(C(=O)c1ccccc1)c1ccccc1 (stereo not given),-12.6%
7,O=c1[nH]c(=O)c2[nH]c(=O)[nH]c2[nH]1,-0.126% [at 8.39 µM]
8,c1ccccc1,0.606%
9,O=C1c2ccccc2-c2ccccc21,0.444%
10,CC(C)COC(=O)/C=C/c1ccccc1,1.13%
11,CCCCCC(=O)OCC,3.55%
12,SCCSCCS,5.03%
13,O=C(O)C(=O)Nc1cccc(-c2nn[nH]n2)c1,0.374% [at 42.5 µM]
14,Cc1cccc(Nc2ccncc2S(=O)(=O)NC(=O)NC(C)C)c1,3.37% [at 42.5 µM]
15,CCN(CCC#N)c1ccccc1,-0.153%
16,CCCCCN(CCCOC)C(=O)C(CCC(=O)O)NC(=O)c1ccc(Cl)c(Cl)c1 (stereo not given),4.81% [at 42.5 µM]
17,O=S(=O)(O)CCO,5.67%
18,Cc1nc([N+](=O)[O-])cn1-c1ccc([N+](=O)[O-])cc1,2.03% [at 42.5 µM]
19,CCCCCC1CCCC(=O)O1 (stereo not given),6.12%
20,COc1cc2c3cc1Oc1cc(ccc1O)C[C@@H]1c4c(cc(OC)c(O)c4Oc4ccc(cc4)C[C@@H]3N(C)CC2)CC[N+]1(C)C,3.91% [at 42.5 µM]
